Hit rate of the full screen: of about 16,000 compounds, about 5,100 (32%) were called active. Roughly 25% stayed inconclusive and do not appear here. Some of the results follow. Unmarked numbers belong to inactive results. The call rests on the fitted dose curve; in most records, active means well fitted curve in the direction sought with a large enough effect; inconclusive means small, poorly fitted or top-dose-only effect, or effect the other way; inactive means no such curve, though single readings can be large or run the other way.
Target: Cytochrome P450 3A4 (Homo sapiens) (UniProt P08684)
Assay: Cytochrome panel assay with activity outcomes
Settings: recombinant CYP, pro-luciferin dealkylation, luminescence, p450-cyp3a4; series mostly up to 57.1 µM; activity, negative = inhibition: at the top concentration
On the % scale 0 is the no-effect control and ±100 the full control effect.

Cytochrome P450 3A4 (Homo sapiens), sequence (P08684 whole entry, looked up): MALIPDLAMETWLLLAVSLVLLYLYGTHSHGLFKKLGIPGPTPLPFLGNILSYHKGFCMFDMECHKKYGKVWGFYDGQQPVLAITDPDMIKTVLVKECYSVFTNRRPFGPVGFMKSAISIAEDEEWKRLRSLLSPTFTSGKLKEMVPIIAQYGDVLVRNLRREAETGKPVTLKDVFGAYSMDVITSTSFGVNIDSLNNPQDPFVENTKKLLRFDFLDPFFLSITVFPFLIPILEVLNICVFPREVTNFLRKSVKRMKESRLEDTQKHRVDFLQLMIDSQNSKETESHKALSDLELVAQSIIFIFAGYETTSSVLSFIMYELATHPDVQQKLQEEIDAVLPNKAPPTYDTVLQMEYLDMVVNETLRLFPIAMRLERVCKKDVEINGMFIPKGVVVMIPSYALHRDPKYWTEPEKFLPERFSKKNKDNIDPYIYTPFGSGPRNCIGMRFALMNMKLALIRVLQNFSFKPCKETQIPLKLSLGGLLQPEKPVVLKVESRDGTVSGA

| Structure (SMILES) | activity, negative = inhibition | AC50 |
| --- | --- | --- |
| CCN1CCCCC(=N/O)/C(=N/O)CCCC1 | -9.74% [at 11.4 µM] | – |
| COc1ccccc1-c1cncnc1NCc1cccs1 | – | 0.398 µM (active) |
| COc1cccc(CSCC(=O)O)c1 | -5.22% [at 11.4 µM] | – |
| CC(C)Cn1cnc2c(SCc3ccccn3)nc(N)nc21 | -22.1% [at 11.4 µM] | – |
| COc1ccccc1-c1nc(NCCNC(C)=O)c2ccccc2n1 | -27.3% | – |
| O=C(Nc1cccc(NC(=O)N2CCN(c3ccccc3)CC2)c1)N1CCN(c2ccccc2)CC1 | – | 6.31 µM (active) |
| Nc1nc(SCC(=O)O)[nH]c(=O)c1N | -4.46% [at 11.4 µM] | – |
| O=C(O)c1cc(S(=O)(=O)NCC2CCCO2)ccc1Cl (stereo not drawn) | 9.58% | – |
| NS(=O)(=O)c1cccc2c1c([N+](=O)[O-])cc1[nH]c(=O)c(=O)[nH]c12 | -7.86% | – |
| O=C(/C=C/c1ccc(Br)cc1)NC1CCCCCC1 | -12.6% [at 11.4 µM] | – |
| COc1ccc(N2CCc3c(C)nc4c(OC)cc(OC)cc4c32)c(OC)c1 | – | 5.01 µM (active) |
| O=C1C2Sc3[nH]c(=O)sc3C(c3ccccc3)C2C(=O)N1c1ccc(Cl)cc1 (stereo not drawn) | – | 12.6 µM (active) |
| C/C(CCc1ccc2c(c1)OCO2)=N\N=C1\NC(=O)CC(C(=O)Nc2ccccc2)S1 (stereo not drawn) | – | 2.24 µM (active) |
| O=C(O)Cc1ccc2ocnc2c1 | 10.5% | – |
| Cn1c(-c2ccc(F)cc2)cnc1NCc1cccc(F)c1 | – | 8.91 µM (active) |
| O=C(CN1C(=O)C2C3C=CC(C3)C2C1=O)Nc1ccc(C(=O)O)cc1 (stereo not drawn) | -10.2% | – |
| CCN(CC(=O)NCc1cccs1)S(=O)(=O)c1ccc(C(C)C)cc1 | – | 7.08 µM (active) |
| O=C(c1ccncc1)N1CCC2(CC1)CN(c1ccccc1)C2 | -28.5% | – |
| OCCNc1nc2ccccc2[nH]1 | -4.38% | – |
| O=C(c1cnccn1)N1CCC2(CCCN(Cc3nccs3)C2)CC1 | – | 12.6 µM (active) |
| CN1CCN(c2ncncc2-c2ccc(C(=O)N(C)C)cc2)CC1 | – | 15.8 µM (active) |
| O=C(O)CCC(=O)CCC(=O)c1ccccc1 | -7.58% | – |
| COC(=O)N/N=C\C=C\c1ccc2c(c1)OCO2 | -14.3% | – |
| CC(C)(C)NC(=O)C(=O)N/N=C/c1ccc(Br)cc1 | 8.12% | – |
| CCC(Sc1nc(C)cc(=O)[nH]1)C(=O)Nc1nc2c(s1)CCCC2 (stereo not drawn) | – | 14.1 µM (active) |
| CC(C)N(CC(=O)O)CC(=O)O | -7.3% [at 11.4 µM] | – |
| CC(C)=CCC1=C(OCC(=O)O)C(=O)c2ccccc2C1=O | -24.9% [at 11.4 µM] | – |
| COc1ccccc1OCCCOc1ccc([N+](=O)[O-])cc1Cl | – | 14.1 µM (active) |

Source: PubChem BioAssay AID1851 (National Center for Advancing Translational Sciences (NCATS), 2009)
